Assay [1] in a line: NCI Yeast Anticancer Drug Screen. Data for the rad50 strain (AID 155).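 Further: 0% = growth of vehicle-only cultures of the same strain.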 The conditions noted are these: S. cerevisiae rad50 strain growth inhibition; at 50.0 µM; stronger effect = higher value. In outline:
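Growth of the mutant yeast was measured after compound exposure and referenced to vehicle-treated cultures.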

Assay [2] is described as follows: NCI Yeast Anticancer Drug Screen. Data for the mec2-1 strain (AID 157). The settings on record: S. cerevisiae mec2-1 strain, at 50.0 µM, stronger effect = higher value. Put shortly: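 mec2-1 yeast strain, carrying an alteration in DNA damage repair or cell cycle control, was exposed to compounds; growth inhibition was measured relative to vehicle-treated controls.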
A short description of assay [3]: NCI Yeast Anticancer Drug Screen. Data for the sgs1 mgt1 strain (AID 161).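 Further: 0% = growth of cultures given vehicle only.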 The conditions noted are these: S. cerevisiae sgs1 mgt1 strain, at 50.0 µM, stronger effect = higher value. Put shortly: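 Yeast cells carrying a defined DNA-repair defect were exposed to test compounds. Growth inhibition was measured relative to vehicle-treated controls.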
The nature of assay [4]: NCI Yeast Anticancer Drug Screen. Data for the cln2 rad14 strain (AID 165).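 Further: 0% = growth equal to vehicle treated cultures.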 The settings on record: S. cerevisiae cln2 rad14 strain, at 50.0 µM, stronger effect = higher value. In outline: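 Yeast carrying cln2 and rad14 alterations (cell cycle control and DNA damage repair) were exposed to compounds. Growth inhibition was measured against vehicle-treated controls.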
Assay [5] is described as follows: NCI Yeast Anticancer Drug Screen. Data for the bub3 strain (AID 167). The settings on record: S. cerevisiae bub3 mutant strain, at 50.0 µM, stronger effect = higher value. Put shortly: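 Whole-cell yeast assay. The mutant strain was incubated with compounds, and growth inhibition was determined by comparison with vehicle-treated cells.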
A short description of assay [6]: NCI Yeast Anticancer Drug Screen. Data for the mlh1 rad18 strain (AID 175). The settings on record: S. cerevisiae mlh1 rad18 strain growth inhibition; at 50.0 µM; stronger effect = higher value. Put shortly:
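Growth inhibition of the yeast strain was measured after compound exposure and expressed relative to vehicle-treated controls. The strain carries defined defects in DNA damage repair.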

Values joined by “and” are separate entries in the source; they are usually repeats but may differ in a detail not shown here. Equal entries are not always repeated. Compounds without any hit were thinned out: in the full panel of roughly 79,000, 15% have a hit. A structure can be active in one record and inactive in another. Active and inactive are the calls of the source. No stated cut-off is given here; in the data, active means growth inhibition above about 70%; inactive means the rest.

Take `CNC(Cc1ccccc1)c1cccc(O)c1` (stereo not drawn): the growth inhibition was 4.5% (inactive) in assay [1]; -6.2% (inactive) in assay [2]; -1.3% (inactive) in assay [3]; -24.9% (inactive) in assay [4]; 0.4% (inactive) in assay [5]; -5.15% (inactive) in assay [6].

Regarding `CN1CNC2C(=O)CCC2c2ccccc21` (stereo not drawn), the growth inhibition in assay [1] was -12.2% (inactive); in assay [2] it was -39.8% (inactive); in assay [3] it was -21.3% (inactive); in assay [4], -7.4% (inactive); in assay [5] it was -28.9% (inactive); in assay [6], -9.1% (inactive).

`C#C[C@]1(O)CC[C@H]2[C@@H]3CCC4=C/C(=N/OC(=O)c5cccc6c(=O)c7ccccc7[nH]c56)CCC4[C@H]3CC[C@@]21CC` (stereo partly drawn): the growth inhibition was -15.8% (inactive) in assay [1]; -35% (inactive) in assay [2]; -30.4% (inactive) in assay [3]; 23.2% (inactive) in assay [4]; -29.1% (inactive) in assay [5]; -45.6% (inactive) in assay [6].

Regarding `CC(C)(NC1=NCCO1)c1ccccc1`, the growth inhibition in assay [1] was -4.95% (inactive); in assay [2] it was -16.9% (inactive); in assay [3] it was -7.65% (inactive); in assay [4] it was 5.5% (inactive); in assay [5] it was -13.7% (inactive); in assay [6], 62% (inactive).

With `CCNC(=S)S`, the growth inhibition is -7.35% (inactive) in assay [1]; -8.4% (inactive) in assay [2]; -13.1% (inactive) in assay [3]; -0.6% (inactive) in assay [4]; -2.25% (inactive) in assay [5]; -3.75% (inactive) in assay [6].

`C[CH2][Sn]1([CH2]C)[O]C(=O)[O][Sn]([CH2]C)([CH2]C)[O]1`: the growth inhibition in assay [1] was -30.1% (inactive); in assay [2], 0.95% (inactive); in assay [3] it was -30.2% (inactive); in assay [4], -5.05% (inactive); in assay [5], -6.05% (inactive); in assay [6], -53.3% (inactive).

`COc1cc(OC)cc(C(=O)Cc2c(C(=O)c3ccccc3)c3ccccc3n2C(=O)c2ccccc2)c1`: the growth inhibition was -5.5% (inactive) in assay [1]; -6% (inactive) in assay [2]; 0.1% (inactive) in assay [3]; -50.3% (inactive) in assay [4]; -2.15% (inactive) in assay [5]; 3.2% (inactive) in assay [6].

For `CN(C)P(N)(=S)N(C)C`, the growth inhibition in assay [1] was -2.75% (inactive); in assay [2], -9.15% (inactive); in assay [3] it was -1.3% (inactive); in assay [4] it was -15.8% (inactive); in assay [5] it was -22.6% (inactive); in assay [6] it was -7.05% (inactive).

With `O=C(O)c1ccc(I)cc1.[Ni]`, the growth inhibition in assay [1] is 82.8% (active); in assay [2], 5.7% (inactive); in assay [3], 57.1% (inactive); in assay [4], 8.85% (inactive); in assay [5], 85% (active); in assay [6] it was 30% (inactive).

Take `CCN1CN(c2ccccc2)C2(CCN(CC(CC3OCCO3)c3ccc(F)cc3)CC2)C1=O` (stereo not drawn): the growth inhibition in assay [1] is 28.5% (inactive); in assay [2] it was 32.2% (inactive); in assay [3], 51.9% (inactive); in assay [4] it was 13.6% (inactive); in assay [5], 47% (inactive); in assay [6] it was 44.6% (inactive).

As for `Nc1nnc[se]1`, the growth inhibition in assay [1] is 7.85% (inactive); in assay [2] it was 5.35% (inactive); in assay [3], -8.1% (inactive); in assay [4], -1.55% (inactive); in assay [5] it was -4.2% (inactive); in assay [6], -1.6% (inactive).

For `Cc1nn(C)pc1P(C)(=S)n1nc(N(C)C)np1` (stereo not drawn), the growth inhibition was -2.65% (inactive) in assay [1]; -19.1% (inactive) in assay [2]; 0.65% (inactive) in assay [3]; 0.2% (inactive) in assay [4]; -7.55% (inactive) in assay [5]; -7.75% (inactive) in assay [6].

`CC(C)(C)C1COP(=O)(Oc2ccccc2)OC1` (stereo not drawn): the growth inhibition in assay [1] was 2.35% (inactive); in assay [2] it was 7.55% (inactive); in assay [3], -4.5% (inactive); in assay [4] it was -13.8% (inactive); in assay [5] it was 19.4% (inactive); in assay [6], 3.6% (inactive).

`CC1C2CCC3C(O)C2(CC(O)C2(O)C1CC(O)C2(C)C)CC3(C)O` (stereo not drawn): the growth inhibition in assay [1] was 11.6% (inactive); in assay [2], -24.8% (inactive); in assay [3] it was 6.85% (inactive); in assay [4], 13.3% (inactive); in assay [5] it was -5.15% (inactive); in assay [6] it was -4.35% (inactive).

`CCOP(=O)(OCC)/C(C#N)=C/c1ccc(C#N)cc1`: the growth inhibition is 30.6% (inactive) in assay [1]; 15.8% (inactive) in assay [2]; 10.8% (inactive) in assay [3]; 12.3% (inactive) in assay [4]; 14.7% (inactive) in assay [5]; 55.2% (inactive) in assay [6].

For `NC(=O)C(Cl)(Cl)CCl`, the growth inhibition in assay [1] was 14.7% (inactive); in assay [2] it was -34.5% (inactive); in assay [3] it was -12.4% (inactive); in assay [4], 1.5% (inactive); in assay [5] it was -2.5% (inactive); in assay [6], 6.65% (inactive).

Regarding `O=NN1CCNCC1`, the growth inhibition in assay [1] was -20.1% (inactive) and -11.3% (inactive); in assay [2], -16.1% (inactive) and -24.3% (inactive); in assay [3], -16.7% (inactive) and -13.2% (inactive); in assay [4] it was -24.5% (inactive) and -9.25% (inactive); in assay [5], -5.9% (inactive) and -6.1% (inactive); in assay [6], 8.2% (inactive) and -2.55% (inactive).

`c1ccc2c(c1)-c1ccccc1C1NC21` (stereo not drawn): the growth inhibition is 21.3% (inactive) and 69% (inactive) in assay [1]; 2.3% (inactive) and 47.4% (inactive) in assay [2]; 21.9% (inactive) and 48.2% (inactive) in assay [3]; 10.7% (inactive) and 56.1% (inactive) in assay [4]; 20.5% (inactive) and 98.5% (active) in assay [5]; -50.5% (inactive) and 51.2% (inactive) in assay [6].

For the origin of these results see PubChem BioAssay (NCI).
